The term viability denotes a per cent measure of how many cells are alive, often set against a control. As usually defined, the AC50 is the midpoint of the concentration-response curve, whichever way the signal moves. The IC50 is the midpoint of a concentration-inhibition curve.

The results in this text go back to PubChem BioAssay.

Several values for one entry are separate records, joined by “and”; a condition that tells them apart may be missing. Equal entries are not always repeated. Records with an inconclusive call do not appear. Activity calls are given as the source filed them. Unless noted, no cut-off is given here; in the data, nearly all actives have AC50 up to about 26 µM.

A short description of experiment [1]: P. berghei load reduction in hepatocytes – cell-based, HepG2, luciferase luminescence, HepG2 viability, primary screen (AID 624349; in the data active = parasite load remaining mostly below about 12%, no sharp cut-off; inactive = mostly above about 10%;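 note: 100% = mean of DMSO negative control wells on the same plate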). The conditions noted are these: P. berghei liver stage in HepG2, luciferase luminescence, concentration not given here; parasite load remaining: stronger effect = lower value; viability: measured here: HepG2 viability without parasites.
Experiment [2] is described as follows: Wnt pathway potentiators raising nuclear beta-catenin – imaging, WNT3A-conditioned medium, mouse C2C12, NPC library, primary screen (AID 1117326; in the data active = nuclear beta-catenin stimulation mostly above about 4.2%, no sharp cut-off; inactive = mostly below about 10%). The conditions noted are these: stronger effect = higher value.
Experiment [3] is described as follows: stimulators of insulin release from INS-1E, primary screen, cell-based, 5 mM glucose, NPC library (AID 1117329;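 active = compound raises insulin release from rat beta cells at 5 mM glucose, no numeric limit stated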). The settings on record: rat INS-1E insulin secretion, at 10 µM, stronger effect = higher value.
The nature of experiment [4]: growth inhibition of GSK3B-pretreated HCT116 cells – cell-based, CellTiter-Glo, 0.2 to 20 µM (AID 1117336;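 active = compounds lowering colon cancer cell viability after pretreatment blocking the GSK3B kinase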). The conditions noted are these: HCT116 viability after GSK3B inhibitor, at 20 µM, stronger effect = higher value. For orientation: Cellular ATP, detected with luciferase, serves as a proxy for viable cell number.
The nature of experiment [5]: inhibition of endothelial tube formation, primary screen, imaging, VEGF stimulated, CD31 staining, tube area, NPC library (AID 1117340;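 active = compound that reduces growth-factor-driven endothelial tube area in a mixed cell culture, no cutoff stated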). The conditions noted are these: VEGF-stimulated ADSC/ECFC co-culture, at 10 µM, stronger effect = higher value.
Experiment [6] can be described thus: GLP1 release stimulators, primary, NCI-H716, NPC library (AID 1117341;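 active = compound raises GLP1 secretion from the human gut endocrine cells, with no numeric limit stated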). The conditions noted are these: NCI-H716 cells, at 10 µM, stronger effect = higher value.
A short description of experiment [7]: HCT116 colon cancer cell growth inhibition, primary screen, CellTiter-Glo luminescence, NPC library (AID 1117342;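 active = compounds that lower survival of HCT116 colon cancer cells in the luminescence readout, no numeric limit stated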). The conditions noted are these: at 20 µM (top of the series).
Experiment [8] can be described thus: reduced SW480 viability measured with CellTiter-Glo, NPC library, primary (AID 1117343;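 active = compounds that lower viability of the colon cancer cells in the luminescence readout, with no numeric limit stated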). The conditions noted are these: CellTiter-Glo luminescence; at 20 µM (top of the series) unless noted.
Experiment [9] can be described thus: NPC library primary testing for decreased DLD-1 cell viability via CellTiter-Glo (AID 1117346;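 active = compounds that lower survival of DLD-1 colon cancer cells in the luminescence readout, no cutoff given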). The settings on record: DLD-1 viability, CellTiter-Glo luminescence; at 20 µM (top of the series).
Experiment [10] is described as follows: viability loss in pontine glioma line – cell-based, JHH-DIPG-1, MIPE4.0, CellTiter-Glo, qHTS, dose response (AID 1347062; cut-off not given, nearly all actives have AC50 up to about 27 µM;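 for AC50: cells exposed to compound for two days before readout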). The conditions noted are these: JHH-DIPG-1 viability, CellTiter-Glo ATP luminescence.
Experiment [11] in a line: viability loss in pontine glioma line – cell-based, SU-DIPG-XXV, MIPE5.0, CellTiter-Glo, qHTS, dose response (AID 1347065).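 Note: cells exposed to compound for 48 hours before ATP readout.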 The settings on record: CellTiter-Glo ATP luminescence.
The nature of experiment [12]: JHH-DIPG-1 glioma cell viability, MIPE5.0 library, CellTiter-Glo luminescence, qHTS (AID 1347067).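 Note: cells exposed to compound for 48 hours before readout.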 The conditions noted are these: JHH-DIPG-1 glioma viability, CellTiter-Glo ATP luminescence.
The nature of experiment [13]: growth inhibition of DIPG cells – cell-based, MIPE5.0 library, qHTS (AID 1347068; cut-off not given, nearly all actives have IC50 up to about 30 µM;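 for IC50: cells exposed to compound for 48 hours before viability readout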). The settings on record: SU-DIPG-XXV viability. A general note: In qHTS, concentration-response curves come from the screen itself.
A short description of experiment [14]: viability loss with induced miR-34 in A549 – imaging, A549 dox-inducible miR-34, nuclei and caspase counts, primary screen (AID 1347080;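 active = compounds whose cell count with miR-34 switched on is under 0.7 times the count with it off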). The settings on record: A549 miR-34 inducible, Hoechst nuclei count, 48 h.
Experiment [15] in a line: MELAS cybrid and Rieske KO viability enhancers – cell-based, MELAS cybrids, Rieske KO mouse fibroblasts, CellTiter-Glo, primary screen (AID 1508586;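 active = mean z-score across replicates of 1.96 or higher in either the MELAS or the Rieske mutant cell line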;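 note: z relative to plate mean and SD of compound and empty wells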). The conditions noted are these: low glucose.
A short description of experiment [16]: galactose survival enhancers in mitochondrial complex I cybrids – cell-based, galactose medium, ATP luminescence, primary screen (AID 1645843;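 active = z-score of at least 1.8 in each of two replicates, scored against plate mean and spread of sample wells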;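 note: positive z means more ATP and so rescue of galactose-driven cybrid death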). The settings on record: complex I mutant cybrid cells, 72 h, stronger effect = higher value.
Experiment [17] can be described thus: viability loss in pontine glioma line – cell-based, SU-DIPG-IV, MIPE4.0, CellTiter-Glo, qHTS, dose response (AID 1347063; cut-off not given, nearly all actives have AC50 up to about 30 µM;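 note: compound exposure lasted 48 hours before the viability readout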). The settings on record: CellTiter-Glo ATP luminescence.
A short description of experiment [18]: growth inhibition of DIPG cells – cell-based, MIPE4.0 library, CellTiter-Glo luminescence, qHTS (AID 1347066; cut-off not given, nearly all actives have AC50 up to about 30 µM;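 note: cells exposed to compound for 48 hours before readout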). The settings on record: SU-DIPG-VI viability, CellTiter-Glo ATP luminescence.
[19] abbreviates: stronger effect = lower value, cell number ratio, induced over uninduced.
The mark [20] stands for this setting: measured here: relative caspase fold change +Dox/-Dox.
The mark [21] stands for this setting: measured here: total cells with miR-34 induction, stronger effect = lower value.
The mark [22] stands for this setting: measured here: total cells without miR-34 induction.
[23] abbreviates: MELAS cybrid survival, CellTiter-Glo 48 h, stronger effect = higher value.
Setting [24] is: Rieske KO mouse fibroblast survival, CellTiter-Glo 72 h.

On to `CCC1=C[C@@H]2CN(C1)Cc1c([nH]c3ccccc13)[C@@](C(=O)OC)(c1cc3c(cc1OC)N(C)[C@H]1[C@@](O)(C(=O)OC)[C@H](OC(C)=O)[C@]4(CC)C=CCN5CC[C@]31[C@@H]54)C2`, for which the parasite load remaining in [1] is 30.5% (inactive). Moreover, the viability in experiment [1] is 85%. The nuclear beta-catenin stimulation in [2] (at 10 µM) was 60.8% (active); in experiment [2] (stimulation, at 2 µM), 72.7%. In [3], the insulin secretion stimulation is 2.25% (inactive). Besides, the viability decrease in [4] was 103% (active). Moreover, the tube area decrease in [5] is 106% (active). In experiment [6], the GLP1 secretion stimulation was 2.5% (inactive). Besides, in experiment [7], the inhibition of viability is 94.3% (active). For the same compound, the viability decrease (inhibition) in [8] was 91.4% (active); in experiment [9], 76.7% (active). The half-maximal activity concentration (AC50) is 13.2 nM (active) in experiment [10], 204 nM (active) in [11] and 144 nM (active) in [12]. Moreover, the IC50 in [13] is 1150 nM (active). The results for the fold change in experiment [14] (setting [19]) and in experiment [14] (setting [20]) were 0.917 (inactive) and 1.02, respectively. The cell count is 1860 in experiment [14] (setting [21]) and 2030 in experiment [14] (setting [22]). Further, the z-score in experiment [15] (setting [23]) is -2.16 (inactive); in [15] (setting [24]) it was 1.89; in experiment [16], -2.04 (inactive).
For `Clc1ccc(C(Cn2ccnc2)OCc2ccc(Sc3ccccc3)cc2)c(Cl)c1` (stereo not drawn), the nuclear beta-catenin stimulation in experiment [2] (at 10 µM) is 8.8% (inactive); in [2] (stimulation, at 2 µM) it was 0%. Besides, the insulin secretion stimulation in experiment [3] is 6.2% (inactive). Moreover, the viability decrease in [4] was 110% (active). Further, the tube area decrease in experiment [5] is 110% (active). In experiment [6], the GLP1 secretion stimulation is 16% (inactive). The inhibition of viability in [7] was 112% (active). In addition, the viability decrease (inhibition) was 132% (active) in [8] and 101% (active) in experiment [9]. In addition, the AC50 in experiment [17] was 16600 nM (active).
As to `COc1ccc(-c2ccc3cc(C(=O)O)ccc3c2)cc1C12CC3CC(CC(C3)C1)C2`, the nuclear beta-catenin stimulation in experiment [2] (at 10 µM) is 21.9% (inactive); in [2] (stimulation, at 2 µM), 32.2%. The insulin secretion stimulation in experiment [3] is 0.9% (inactive). In addition, the viability decrease in experiment [4] is 118% (active). Besides, in experiment [5], the tube area decrease is 99.5% (active). In addition, the GLP1 secretion stimulation in experiment [6] is -2.3% (inactive). In addition, the inhibition of viability in [7] is 123% (active). Moreover, the figures for the viability decrease (inhibition) in [8] and in [9] were 159% (active) and 102% (active), respectively. The result in [10], in experiment [17], in experiment [18] and in experiment [13] was inactive. In addition, the fold change in experiment [14] (setting [19]) is 1.08 (inactive) and 1.16 (inactive); in [14] (setting [20]), 0.775 and 0.908. Besides, the cell count is 1330 and 1240 in [14] (setting [21]); 1230 and 1070 in [14] (setting [22]). Moreover, the z-score was -0.222 (inactive) and -1.26 (inactive) in experiment [15] (setting [23]); 0.947 and 0.282 in [15] (setting [24]).
For `O=C(Nc1ccc(S(=O)(=O)N2CCOCC2)cc1)c1cc(Cl)ccc1NS(=O)(=O)c1ccc(Cl)s1`, the nuclear beta-catenin stimulation in experiment [2] (at 10 µM) was 0.9% (inactive); in experiment [2] (stimulation, at 2 µM), -0.5%. Further, the insulin secretion stimulation in [3] is 3.7% (inactive). The viability decrease in experiment [4] is 118% (active). Moreover, the tube area decrease in experiment [5] was 100% (active). In addition, the GLP1 secretion stimulation in experiment [6] was 39.8% (active). Besides, the inhibition of viability in experiment [7] is 124% (active). Further, the viability decrease (inhibition) was 158% (active) in experiment [8] and 101% (active) in experiment [9]. Also, the compound was classed as inactive in experiment [11], in experiment [12] and in [13].
Consider `CN1CCCN=C1/C=C/c1cccs1`, for which the parasite load remaining in experiment [1] was 31.2% (inactive) and 87.7% (inactive). Besides, the viability in [1] is 47.1% and 90.3%. The nuclear beta-catenin stimulation was 1.3% (inactive) in experiment [2] (at 10 µM) and 0% in [2] (stimulation, at 2 µM). For the same compound, the insulin secretion stimulation in [3] is 0.75% (inactive). Moreover, the viability decrease in experiment [4] is 6.6% (inactive). The tube area decrease in experiment [5] was -9.9% (inactive). Also, the GLP1 secretion stimulation in [6] was 1.8% (inactive). The inhibition of viability in [7] is 13.5% (inactive). Besides, the figures for the viability decrease (inhibition) in experiment [8] and in experiment [9] were 4.9% (inactive) and -4.2% (inactive), respectively. Besides, the call in experiment [11], in experiment [12] and in experiment [13] was inactive. Further, the fold change in [14] (setting [19]) was 0.92 (inactive); in experiment [14] (setting [20]) it was 1.06. Besides, the values for the cell count in experiment [14] (setting [21]) and in experiment [14] (setting [22]) were 9190 and 9990, respectively. The z-score in experiment [15] (setting [23]) is 0.267 (inactive); in experiment [15] (setting [24]) it was -0.214.
